Assay results from PubChem BioAssay (NCATS).
Inconclusive results are not listed. Activity calls are given as the source filed them. Calls come from the whole dose curve; as a rule, active = well fitted inhibition curve with a large enough effect; inconclusive = small, poorly fitted or top-dose-only effect; inactive = flat fitted curve, though single readings scatter.

Assays:
[1] = qHTS profiling for inhibitors of Plasmodium falciparum proliferation (AID 504749);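 for activity, negative = inhibition: 0% = DMSO vehicle and full inhibition = artemisinin control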; for all read-outs here: nearly all actives have a fitted effect of over 60% in size; settings: P. falciparum in erythrocytes, SYBR Green DNA, 72 h; for activity, negative = inhibition: at 28.7 µM (top of the series)
How it was run: (§1)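 Three-day growth assay of blood-stage parasites in erythrocytes (0.3% parasitemia, 2.5% hematocrit) at 37 C, 5% CO2, quantified by SYBR Green DNA staining after overnight detergent lysis.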

[2] = test system: 3D7; assay: as above; settings: P. falciparum in erythrocytes, SYBR Green DNA, 72 h; series mostly up to 28.7 µM
How it was run: as §1

[3] = test system: 7G8; assay: as above; settings: P. falciparum in erythrocytes, SYBR Green DNA, 72 h; series mostly up to 28.7 µM
How it was run: as §1
Potency is the fitted concentration of half-maximal effect.

CCCCC[C@H](O)/C=C/[C@H]1[C@H](O)CC(=O)[C@@H]1C/C=C\CCCC(=O)O
inactive: activity, negative = inhibition ([1]; parasite line A) 7.21% | activity, negative = inhibition ([1]; parasite line B) 0.0897% | Potency [2] | Potency [3]

CCOc1ccc(NC(=S)Nc2ccc(OCC)cc2)cc1
inactive: activity, negative = inhibition ([1]; parasite line A) 1.76% | activity, negative = inhibition ([1]; parasite line B) -2.23% | Potency [2] | Potency [3]

COc1ccc(C(=O)c2ccc(C)cc2)c(O)c1
inactive: activity, negative = inhibition ([1]; parasite line A) 16.1% | activity, negative = inhibition ([1]; parasite line B) 14.8% | Potency [2] | Potency [3]

O=P(O)(O)OP(=O)(O)OP(=O)(O)O
inactive: activity, negative = inhibition ([1]; parasite line A) -4.84% | activity, negative = inhibition ([1]; parasite line B) 8.54% | Potency [2] | Potency [3]

CN=C1C=CC(=C(c2ccc(N(C)C)cc2)c2ccc(N(C)C)cc2)C=C1
active: Potency ([1]; parasite line A) 0.562 µM | Potency ([1]; parasite line B) 0.398 µM | Potency [2] 0.708 µM | Potency [3] 0.282 µM

CCc1ccc(S(=O)(=O)O)cc1
inactive: activity, negative = inhibition ([1]; parasite line A) -3.46% | activity, negative = inhibition ([1]; parasite line B) 4.58% | Potency [2] | Potency [3]

CC(=O)Nc1ccc(OC(C)=O)cc1
inactive: activity, negative = inhibition ([1]; parasite line A) 10.5% | activity, negative = inhibition ([1]; parasite line B) 11.7% | Potency [2] | Potency [3]

CC12CCC(C[N+](C)(CCC[N+](C)(C)C)C1)C2(C)C (configuration not stated)
inactive: activity, negative = inhibition ([1]; parasite line A) 7.03% | activity, negative = inhibition ([1]; parasite line B) 18.6% | Potency [2] | Potency [3]

NC(=S)N=Nc1ccc(NN=C(N)N)cc1
active: Potency ([1]; parasite line A) 10 µM | Potency ([1]; parasite line B) 10 µM | Potency [2] 12.6 µM | Potency [3] 10 µM

CN(CCO)CC(O)Cn1cnc2c1c(=O)n(C)c(=O)n2C (configuration not stated) (tested in a mixture with another compound)
inactive: activity, negative = inhibition ([1]; parasite line A) 12.7% | activity, negative = inhibition ([1]; parasite line B) 12.8% | Potency [2] | Potency [3]

CSCCC(N)C(=O)O (configuration not stated)
inactive: activity, negative = inhibition ([1]; parasite line A) 6.14% | activity, negative = inhibition ([1]; parasite line B) 15.2% | Potency [2] | Potency [3]

CCCCCCOC(=O)c1cccnc1
inactive: activity, negative = inhibition ([1]; parasite line A) 6.05% | activity, negative = inhibition ([1]; parasite line B) -29.8% | Potency [2] | Potency [3]

O=C1N=C2SCCN2C(=O)C1Cc1ccc(Cl)cc1 (configuration not stated)
inactive: activity, negative = inhibition ([1]; parasite line A) 18.3% | activity, negative = inhibition ([1]; parasite line B) 17.2% | Potency [2] | Potency [3]

CC(C)CCC[C@@H](C)[C@H]1CC[C@H]2[C@@H]3CC=C4C[C@@H](O)CC[C@]4(C)[C@H]3CC[C@]12C
inactive: activity, negative = inhibition ([1]; parasite line A) 4.96% | activity, negative = inhibition ([1]; parasite line B) -1.65% | Potency [2] | Potency [3]

O=C(O)COc1ccc(CCNS(=O)(=O)c2ccccc2)s1
inactive: activity, negative = inhibition ([1]; parasite line A) 12.4% | activity, negative = inhibition ([1]; parasite line B) -10.1% | Potency [2] | Potency [3]

CCN(CC)C(=O)c1cccnc1
inactive: activity, negative = inhibition ([1]; parasite line A) 10.9% | activity, negative = inhibition ([1]; parasite line B) 11.6% | Potency [2] | Potency [3]

Nc1nccs1
inactive: activity, negative = inhibition ([1]; parasite line A) 12.4% | activity, negative = inhibition ([1]; parasite line B) 11.4% | Potency [2] | Potency [3]

CC(C)c1ncc([N+](=O)[O-])n1C
inactive: activity, negative = inhibition ([1]; parasite line A) 8.33% | activity, negative = inhibition ([1]; parasite line B) 4.53% | Potency [2] | Potency [3]

O[C@@H]([C@H](O)[C@H](O)CBr)[C@H](O)CBr
inactive: activity, negative = inhibition ([1]; parasite line A) -11.7% | activity, negative = inhibition ([1]; parasite line B) 1.51% | Potency [2] | Potency [3]

ClC(Cl)Cl
inactive: activity, negative = inhibition ([1]; parasite line A) 5.74% | activity, negative = inhibition ([1]; parasite line B) 10.9% | Potency [2] | Potency [3]

CC(=O)N[C@@H]1C(O[C@H]2O[C@H](C(=O)O)C(O)[C@H](O)[C@H]2O)[C@H](O)[C@@H](CO)O[C@H]1O[C@@H]1C(C(=O)O)O[C@@H](O[C@H]2[C@H](O)[C@@H](CO)OC(O)[C@@H]2NC(C)=O)[C@H](O)[C@H]1O (some centres not stated)
inactive: activity, negative = inhibition ([1]; parasite line A) 0.279% | activity, negative = inhibition ([1]; parasite line B) 2.2% | Potency [2] | Potency [3]

CCCCCCCCCCCCOCCCN
inactive: activity, negative = inhibition ([1]; parasite line A) -4.13% | activity, negative = inhibition ([1]; parasite line B) 8.54% | Potency [2] | Potency [3]

CCOC(=O)c1cc(-c2ccccc2)nc2ccc(C)cc12
inactive: activity, negative = inhibition ([1]; parasite line A) 17.4% | activity, negative = inhibition ([1]; parasite line B) 7.25% | Potency [2] | Potency [3]

CN[C@@H]1[C@H](O[C@H]2[C@H](O[C@H]3[C@H](O)[C@@H](O)[C@H](N=C(N)N)[C@@H](O)[C@@H]3N=C(N)N)O[C@@H](C)[C@]2(O)C=O)O[C@@H](CO)[C@H](O)[C@H]1O
inactive: activity, negative = inhibition ([1]; parasite line A) 5.41% | activity, negative = inhibition ([1]; parasite line B) 15.5% | Potency [2] | Potency [3]

[O-][N+](=Nc1ccccc1)c1ccccc1
inactive: activity, negative = inhibition ([1]; parasite line A) -5.95% | activity, negative = inhibition ([1]; parasite line B) -6.73% | Potency [2] | Potency [3]

Cc1ccccn1
inactive: activity, negative = inhibition ([1]; parasite line A) 14.6% | activity, negative = inhibition ([1]; parasite line B) 15% | Potency [2] | Potency [3]

Cc1cccc(Nc2ncccc2C(=O)O)c1C
inactive: activity, negative = inhibition ([1]; parasite line A) 2.92% | activity, negative = inhibition ([1]; parasite line B) 1.25% | Potency [2] | Potency [3]

CCC(=O)c1ccc2c(c1)N(CCCN1CCN(CCO)CC1)c1ccccc1S2
active: Potency ([1]; parasite line A) 10 µM | Potency ([1]; parasite line B) 11.2 µM | Potency [2] 10 µM | Potency [3] 11.2 µM
